Source: PubChem BioAssay (Tox21)
Unmarked numbers belong to inactive results. The source made the active and inactive calls. Calls come from the whole dose curve.

Experiment: qHTS assay to identify small molecule agonists of the sonic hedgehog signaling (Shh) pathway (AID 1259368); note: nearly all actives have a fitted effect of over 15% in size;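 for activity change: NIH/3T3-derived 3T3Gli1-Luc cells carrying a stable Gli1-driven firefly luciferase reporter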
Details: NIH/3T3 Gli1-Luc reporter, luciferase, 24 h; series mostly up to 92.4 µM; activity change: at the top concentration
Description: National Center for Advancing Translational Sciences [NCATS]
NIH Chemical Genomics Center [NCGC]
U.S. Environmental Protection Agency [EPA]
National Institutes of Environmental Health Sciences [NIEHS]
National Toxicology Program [NTP]
The sonic hedgehog (Shh) pathway is essential for normal embryonic development. Dysregulation of the Shh pathway can cause severe developmental defects in organs. Therefore chemicals that interfere with the pathway are potential developmental toxicants. A cell line designated 3T3Gli1-Luc (DMB/OARSA/CFSAN/FDA, Laurel, MD), a NIH/3T3 derived clone containing stably integrated Gli1-Luc reporter is used to detect chemical interference of the Shh pathway, by changes in the expression of the firefly Luc gene under the control of the Gli1 transcriptional response element. This cell line was used to screen Tox21 libraries for identifying and prioritizing the potential developmental toxicants that interfere Shh pathway.
3T3 Gli1-Luc cells were dispensed at 2,000 per well in 5uL of culture medium into white solid bottom 1536-well plates (Greiner Bio-One, Monroe, NC) using a Multidrop Combi (Thermo Scientific, Waltham, MA) dispenser. The assay plates were incubated at 37 C and 5% CO2 for 4hr, and then 23nL of compounds dissolved in DMSO and positive control were transferred using a Pintool station (Wako, San Diego, CA). The assay plates were incubated at 37C and 5% CO2 for 24hr. For luciferase read, 4uL of Amplite Luciferase reporter gene assay reagent (AAT Bioquest, Inc. Sunnyvale, CA) was added to each well of the assay plates using Flying Reagent Dispenser (FRD, Aurora Discovery, San Diego, CA) and incubated at room temperature for 30min. The luminescence signal was measured using a ViewLux plate reader (Perkin Elmer, Shelton, CT).
% is set by controls: 0 for no effect and ±100 for the full control effect; potency is the fitted concentration of half-maximal effect.

| Compound | activity change | Potency |
| --- | --- | --- |
| CN(C)CCC=C1c2ccccc2C=Cc2ccccc21 | 0.902% [at 42.5 µM, active compounds read high] |  |
| OC(CCN1CCCC1)(c1ccccc1)C1CCCCC1 (stereo not given) | -2.59% [at 42.5 µM, active compounds read high] |  |
| CCC=CC#N |  | 29.7 µM (active) |
| CC(C)(C)CC(=O)OCC(=O)[C@@]1(O)CC[C@H]2[C@@H]3CCC4=CC(=O)C=C[C@]4(C)[C@H]3[C@@H](O)C[C@@]21C | 0.0085% [at 42.5 µM, active compounds read high] |  |
| CCCCCCCC/C=C\CCCCCCCCCCCC(=O)O | 2.04% |  |
| Cc1cc(C)c(N)cc1C | 0.184% |  |
| C[C@]12CC[C@@H]3c4ccc(O)cc4CC[C@H]3[C@@H]1CC[C@@H]2OC(=O)CCC1CCCC1 |  | inactive |
| Cc1cscn1 | 0.292% |  |
| C[C@H]1C[C@H](O)c2ccsc2S1(=O)=O | -0.145% [at 42.5 µM, active compounds read high] |  |
| CCCCCCCCCCC(=O)O | 1.21% |  |
| CCC(=O)C1CC(C(C)C)CC=C1C (stereo not given) | -0.171% |  |
| O=C(O)CCCCCCCCCCCBr | 2.31% |  |
| CC1CC(C)C(=O)C1=O (stereo not given) | 0.0398% |  |
| Cc1cc(C)cc(N)c1 | 0.851% |  |
| CCCCCC[C@@H](O)C/C=C\CCCCCCCC(=O)OCC(O)CO (stereo not given in full) | 1.92% |  |
| CCCCC(CC)CN (stereo not given) | 0.215% |  |
| Brc1cc(Br)c(Oc2cc(Br)c(Br)cc2Br)cc1Br | 0.108% [at 42.5 µM, active compounds read high] |  |
| CC(CCC(=O)O)C(=O)O (stereo not given) | 3.5% |  |
| C[C@@]12CCC[C@H]1[C@@H]1CC[C@H]3C[C@@H](O)CC[C@]3(C)[C@H]1CC2 | -1.1% [at 42.5 µM, active compounds read high] |  |
| CC/C=C1/OC(=O)c2ccccc21 | -12.8% |  |

| Compound | activity change | Potency |
| --- | --- | --- |
| Oc1cccc(O)c1O | -0.955% |  |
| O=C(O)C[C@H](NC(=O)OCc1ccccc1)C(=O)O | 0.335% |  |
| O=c1cc(-c2ccccc2)oc2cc(O)cc(O)c12 | -7.56% |  |
| O=C(/C=C/c1ccccc1)OCCc1ccccc1 | 13.7% |  |
| CCOc1ccccc1O[C@H](c1ccccc1)[C@H]1CNCCO1 | -1.71% [at 42.5 µM, active compounds read high] |  |
| CS(=O)(=O)c1ccc(-c2cn3ccccc3n2)cc1 |  | 11.9 µM (active) |
| C1C[C@@H]2[C@H]3CC[C@H](C3)[C@@H]2C1 | 1.01% |  |
| CCOC(=O)OC(C)OC(=O)[C@@H]1N2C(=O)[C@@H](NC(=O)[C@H](N)c3ccccc3)[C@H]2SC1(C)C (stereo not given in full) | 0.219% [at 42.5 µM, active compounds read high] |  |
| C[C@@H](O[C@H]1OCCN(Cc2n[nH]c(=O)[nH]2)[C@H]1c1ccc(F)cc1)c1cc(C(F)(F)F)cc(C(F)(F)F)c1 | -2.84% [at 42.5 µM, active compounds read high] |  |
| NNC(=O)CP(=O)(c1ccccc1)c1ccccc1 | 1.16% [at 42.5 µM, active compounds read high] |  |
| COc1ccccc1N1CCN(CC(O)COc2cccc3ccccc23)CC1 (stereo not given) | -2.83% [at 42.5 µM, active compounds read high] |  |
| CO[C@]1(NC(=O)CSC(F)F)C(=O)N2C(C(=O)O)=C(CSc3nnnn3CCO)CO[C@H]21 | 0.281% [at 42.5 µM, active compounds read high] |  |
| c1ccc2c(c1)CCc1ccccc1N2 |  | inactive |
| COc1ccc(OC(=O)N(CC(=O)O)Cc2ccc(OCCc3nc(-c4ccccc4)oc3C)cc2)cc1 | 0.963% [at 42.5 µM, active compounds read high] |  |
| O=C1NCCN1CCO | 1.07% |  |
| C/C=C/C=C/C=O | -0.93% |  |
| CN1CCCN=C1COC(=O)C(O)(c1ccccc1)C1CCCCC1 (stereo not given) | 0.994% [at 42.5 µM, active compounds read high] |  |
| COc1cc(C(=O)NCCCCCC(=O)O)cc(OC)c1OC | -0.396% [at 42.5 µM, active compounds read high] |  |
| CCOC(=O)c1ccc(OCCN2C[C@H](O)[C@@H](O)[C@H](O)[C@H]2CO)cc1 | 0.153% [at 42.5 µM, active compounds read high] |  |
| Nc1nnc(-c2ccc([N+](=O)[O-])o2)o1 | -3.69% |  |
